# Values joined by “and” are separate entries in the source; they are usually repeats but may differ in a detail not shown here. Equal values may be shown once. Among all 5,500 compounds or so, about 2,000 (36%) were called active. Another 18% or so got no clear call; they are omitted. The list shows a part of the results. Unmarked numbers belong to inactive results. Rule as the data show it: active = normalized growth mostly below about 0.91 (no sharp cut-off); inconclusive = no clear call, values can overlap the other calls; inactive = mostly above about 0.92.
# Assay: chemical genetic growth profiling, strain panel (AID 1159580);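 also: tested at 20 µM; growth read once vehicle control cultures reached saturation at 30 °C; 1 = growth at the plate median or of vehicle wells; lower values mean less growth of the strain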
# Settings: S. cerevisiae deletion strains, growth OD
smiles,measurement,setting,value
c1ccc(CC2=NCCN2)cc1,normalized growth,"locus YAL013W, strain DEP1, stronger effect = lower value",1.01
same,normalized growth,"locus YAL021C, strain ccr4, stronger effect = lower value",1.01
same,normalized growth,"locus YAL026C, strain drs2, stronger effect = lower value",1.03
same,normalized growth,"locus YAL030W, strain snc1, stronger effect = lower value",1.01
same,normalized growth,"locus YBL061C, strain skt5, stronger effect = lower value",1.01
same,normalized growth,"locus YBR009C, strain hhf1, stronger effect = lower value",0.998
same,normalized growth,"locus YBR021W, strain FUR4, stronger effect = lower value",0.861
same,normalized growth,"locus YBR023C, strain chs3, stronger effect = lower value",1.01
same,normalized growth,"locus YBR171W, strain sec66, stronger effect = lower value",1.03
same,normalized growth,"locus YBR229C, strain ROT2, stronger effect = lower value",0.983
same,normalized growth,"locus YBR231C, strain swc5, stronger effect = lower value",1.01
same,normalized growth,"locus YBR279W, strain paf1, stronger effect = lower value",1.01
same,normalized growth,"locus YCL011C, strain gbp2, stronger effect = lower value",1.02
same,normalized growth,"locus YCL016C, strain dcc1, stronger effect = lower value",1
same,normalized growth,"locus YCL029C, strain bik1, stronger effect = lower value",0.887 (active)
same,normalized growth,"locus YCL061C, strain MRC1, stronger effect = lower value",1.02
same,normalized growth,"locus YCL069W, strain vba3, stronger effect = lower value",1.03
same,normalized growth,"locus YCR088W, strain abp1, stronger effect = lower value",1.01
same,normalized growth,"locus YDL005C, strain med2, stronger effect = lower value",1.02
same,normalized growth,"locus YDL035C, strain GPR1, stronger effect = lower value",0.963
same,normalized growth,"locus YDL040C, strain nat1, stronger effect = lower value",1
same,normalized growth,"locus YDL074C, strain BRE1, stronger effect = lower value",1
same,normalized growth,"locus YDL101C, strain DUN1, stronger effect = lower value",0.987
same,normalized growth,"locus YDL134C, strain PPH21, stronger effect = lower value",0.99
same,normalized growth,"locus YDL185W, strain tfp1, stronger effect = lower value",0.816 (active)
same,normalized growth,"locus YDL192W, strain arf1, stronger effect = lower value",0.952
same,normalized growth,"locus YDR001C, strain nth1, stronger effect = lower value",1.01
same,normalized growth,"locus YDR069C, strain doa4, stronger effect = lower value",1
same,normalized growth,"locus YDR101C, strain arx1, stronger effect = lower value",0.903 (active)
same,normalized growth,"locus YDR137W, strain rgp1, stronger effect = lower value",1.03
same,normalized growth,"locus YDR150W, strain NUM1, stronger effect = lower value",0.983
same,normalized growth,"locus YDR159W, strain sac3, stronger effect = lower value",0.977
same,normalized growth,"locus YDR162C, strain NBP2, stronger effect = lower value",0.967
same,normalized growth,"locus YDR195W, strain ref2",1.02
same,normalized growth,"locus YDR297W, strain sur2, stronger effect = lower value",1.01
same,normalized growth,"locus YDR318W, strain mcm21, stronger effect = lower value",0.893 (active)
same,normalized growth,"locus YDR334W, strain swr1, stronger effect = lower value",1.02
same,normalized growth,"locus YDR335W, strain msn5, stronger effect = lower value",1
same,normalized growth,"locus YDR388W, stronger effect = lower value",0.923 (active)
same,normalized growth,"locus YDR392W, strain spt3, stronger effect = lower value",0.933
same,normalized growth,"locus YDR502C, strain sam2, stronger effect = lower value",0.91 (active)
same,normalized growth,"locus YEL003W, strain gim4, stronger effect = lower value",1.01
same,normalized growth,"locus YEL037C, strain rad23, stronger effect = lower value",1.02
same,normalized growth,"locus YEL061C, strain CIN8 (second series), stronger effect = lower value",1.01
same,normalized growth,"locus YEL061C, strain CIN8, stronger effect = lower value",0.987
same,normalized growth,"locus YER015W, strain faa2, stronger effect = lower value",1.01
same,normalized growth,"locus YER016W, strain bim1, stronger effect = lower value",1.04
same,normalized growth,"locus YER110C, stronger effect = lower value",0.929
same,normalized growth,"locus YER111C, strain swi4, stronger effect = lower value",1.02
same,normalized growth,"locus YER155C, strain BEM2 (second series), stronger effect = lower value",1.02
same,normalized growth,"locus YER155C, strain BEM2, stronger effect = lower value",0.891 (active)
same,normalized growth,"locus YER167W, strain BCK2, stronger effect = lower value",0.939
same,normalized growth,"locus YFR010W, strain ubp6, stronger effect = lower value",1.01
same,normalized growth,"locus YGL078C, strain dbp3, stronger effect = lower value",0.806 (active)
same,normalized growth,"locus YGL086W, strain mad1, stronger effect = lower value",0.955
same,normalized growth,"locus YGL167C, strain pmr1, stronger effect = lower value",1.02
same,normalized growth,"locus YGL173C, strain kem1, stronger effect = lower value",0.998
same,normalized growth,"locus YGL227W, strain vid30, stronger effect = lower value",1.03
same,normalized growth,"locus YGL240W, strain doc1, stronger effect = lower value",0.97
same,normalized growth,"locus YGL248W, strain PDE1, stronger effect = lower value",0.996
same,normalized growth,"locus YGL253W, strain hxk2, stronger effect = lower value",1.01
same,normalized growth,"locus YGR078C, strain PAC10, stronger effect = lower value",0.988
same,normalized growth,"locus YGR135W, strain pre9, stronger effect = lower value",0.937
same,normalized growth,"locus YGR229C, strain SMI1, stronger effect = lower value",1.01
same,normalized growth,"locus YGR252W, strain gcn5, stronger effect = lower value",0.898
same,normalized growth,"locus YHR013C, strain ard1, stronger effect = lower value",1.02
same,normalized growth,"locus YHR027C, strain rpn1, stronger effect = lower value",1.02
same,normalized growth,"locus YHR030C, strain SLT2, stronger effect = lower value",0.976 and 0.967
same,normalized growth,"locus YHR079C, strain IRE1 (second series), stronger effect = lower value",0.865 (active)
same,normalized growth,"locus YHR079C, strain IRE1, stronger effect = lower value",0.961
same,normalized growth,"locus YHR094C, strain hxt1, stronger effect = lower value",0.9 (active)
same,normalized growth,"locus YHR129C, strain ARP1, stronger effect = lower value",0.958
same,normalized growth,"locus YHR142W, strain chs7, stronger effect = lower value",1.02
same,normalized growth,"locus YHR200W, strain rpn10, stronger effect = lower value",0.91 (active)
same,normalized growth,"locus YIL066C, strain RNR3, stronger effect = lower value",0.987
same,normalized growth,"locus YIL073C, strain SPO22, stronger effect = lower value",1.01
same,normalized growth,"locus YIL125W, strain kgd1, stronger effect = lower value",0.787 (active)
same,normalized growth,"locus YIR030C, strain dcg1, stronger effect = lower value",0.899 (active)
same,normalized growth,"locus YJL092W, strain hpr5, stronger effect = lower value",1.01
same,normalized growth,"locus YJL095W, strain BCK1 (second series), stronger effect = lower value",1.01
same,normalized growth,"locus YJL095W, strain BCK1, stronger effect = lower value",1.01 and 0.968
same,normalized growth,"locus YJL115W, strain asf1, stronger effect = lower value",1.02
same,normalized growth,"locus YJL129C, strain trk1, stronger effect = lower value",1.03
same,normalized growth,"locus YJL134W, strain LCB3, stronger effect = lower value",0.969
same,normalized growth,"locus YJL154C, strain vps35, stronger effect = lower value",1.01
same,normalized growth,"locus YJL164C, strain tpk1, stronger effect = lower value",1.02
same,normalized growth,"locus YJL166W, strain qcr8, stronger effect = lower value",1.03
same,normalized growth,"locus YJL168C, strain set2, stronger effect = lower value",0.915 (active)
same,normalized growth,"locus YJL187C, strain SWE1 (second series), stronger effect = lower value",0.988
same,normalized growth,"locus YJL187C, strain SWE1, stronger effect = lower value",1.02
same,normalized growth,"locus YJR043C, strain POL32, stronger effect = lower value",0.939
same,normalized growth,"locus YJR066W, strain TOR1, stronger effect = lower value",0.935

# Source: PubChem BioAssay AID1159580 (chemical genetic matrix, 2015)
